The whole screen tested about 5,500 compounds, of which about 2,000 (36%) were called active. Not shown: some 18% with an inconclusive outcome. No stated cut-off is given here; in the data, active means normalized growth mostly below about 0.91 (no sharp cut-off); inconclusive means no clear call, values can overlap the other calls; inactive means mostly above about 0.92. The list shows a part of the results.
Assay: chemical genetic growth profiling, strain panel (AID 1159580);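 further: tested at 20 µM; growth read once vehicle control cultures reached saturation at 30 °C; 1 = growth at the plate median or of vehicle wells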
Conditions: growth OD

Measured: normalized growth

Cc1cc(=O)oc2c(O)c(O)ccc12
inactive: S. cerevisiae deletion strains, locus YJR043C, strain POL32, stronger effect = lower value 1 | S. cerevisiae deletion strains, locus YJR066W, strain TOR1, stronger effect = lower value 0.94 | S. cerevisiae deletion strains, locus YJR075W, strain HOC1, stronger effect = lower value 1.02 | S. cerevisiae deletion strains, locus YKL009W, strain mrt4, stronger effect = lower value 0.979 | S. cerevisiae deletion strains, locus YKL068W, stronger effect = lower value 1 | S. cerevisiae deletion strains, locus YKL085W, strain MDH1 (second series), stronger effect = lower value 0.99 | S. cerevisiae deletion strains, locus YKL085W, strain MDH1, stronger effect = lower value 0.99 | S. cerevisiae deletion strains, locus YKL160W, strain elf1, stronger effect = lower value 0.992 | S. cerevisiae deletion strains, locus YKR001C, strain vps1, stronger effect = lower value 0.99 | S. cerevisiae deletion strains, locus YKR026C, strain gcn3, stronger effect = lower value 0.963 | S. cerevisiae deletion strains, locus YKR091W, strain srl3, stronger effect = lower value 0.974 | S. cerevisiae deletion strains, locus YLL001W, strain dnm1, stronger effect = lower value 0.956 | S. cerevisiae deletion strains, locus YLL026W, stronger effect = lower value 0.975 | S. cerevisiae deletion strains, locus YLL041C, strain sdh2, stronger effect = lower value 0.993 | S. cerevisiae deletion strains, locus YLR027C, strain aat2, stronger effect = lower value 0.968 | S. cerevisiae deletion strains, locus YLR039C, strain RIC1, stronger effect = lower value 0.953 | S. cerevisiae deletion strains, locus YLR058C, strain SHM2, stronger effect = lower value 1.02 | S. cerevisiae deletion strains, locus YLR102C, strain apc9, stronger effect = lower value 1.01 | S. cerevisiae deletion strains, locus YLR113W, strain HOG1, stronger effect = lower value 0.981 | S. cerevisiae deletion strains, locus YLR221C, strain rsa3, stronger effect = lower value 0.995 | S. cerevisiae deletion strains, locus YLR258W, strain gsy2, stronger effect = lower value 0.986 | S. cerevisiae deletion strains, locus YLR262C, strain YPT6 (second series), stronger effect = lower value 0.93 | S. cerevisiae deletion strains, locus YLR262C, strain YPT6, stronger effect = lower value 0.923 | S. cerevisiae deletion strains, locus YLR268W, strain sec22, stronger effect = lower value 0.992 | S. cerevisiae deletion strains, locus YLR320W, strain mms22, stronger effect = lower value 0.993 | S. cerevisiae deletion strains, locus YLR330W, strain CHS5, stronger effect = lower value 1.02 | S. cerevisiae deletion strains, locus YLR342W, strain FKS1 (second series), stronger effect = lower value 0.996 | S. cerevisiae deletion strains, locus YLR342W, strain FKS1, stronger effect = lower value 0.971 | S. cerevisiae deletion strains, locus YLR357W, strain rsc2, stronger effect = lower value 0.952 | S. cerevisiae deletion strains, locus YLR370C, strain arc18, stronger effect = lower value 0.958 | S. cerevisiae deletion strains, locus YLR371W, strain rom2, stronger effect = lower value 1 | S. cerevisiae deletion strains, locus YLR384C, strain iki3, stronger effect = lower value 0.954 | S. cerevisiae deletion strains, locus YLR418C, strain cdc73, stronger effect = lower value 1.03 | S. cerevisiae deletion strains, locus YML016C, strain PPZ1, stronger effect = lower value 1.01 | S. cerevisiae deletion strains, locus YML032C, strain rad52, stronger effect = lower value 0.997 | S. cerevisiae deletion strains, locus YML120C, strain ndi1, stronger effect = lower value 0.974 | S. cerevisiae deletion strains, locus YML124C, strain tub3, stronger effect = lower value 1 | S. cerevisiae deletion strains, locus YMR058W, strain fet3, stronger effect = lower value 0.964 | S. cerevisiae deletion strains, locus YMR078C, strain ctf18, stronger effect = lower value 0.976 | S. cerevisiae deletion strains, locus YMR125W, strain sto1, stronger effect = lower value 0.944 | S. cerevisiae deletion strains, locus YMR129W, stronger effect = lower value 0.976 | S. cerevisiae deletion strains, locus YMR205C, strain PFK2, stronger effect = lower value 0.96 | S. cerevisiae deletion strains, locus YMR223W, strain ubp8, stronger effect = lower value 1.02 | S. cerevisiae deletion strains, locus YMR231W, strain pep5, stronger effect = lower value 0.967 | S. cerevisiae deletion strains, locus YMR263W, strain SAP30, stronger effect = lower value 1 | S. cerevisiae deletion strains, locus YMR307W, strain GAS1, stronger effect = lower value 0.965 | S. cerevisiae deletion strains, locus YNL067W, strain RPL9B, stronger effect = lower value 1.01 | S. cerevisiae deletion strains, locus YNL071W, strain lat1, stronger effect = lower value 0.983 | S. cerevisiae deletion strains, locus YNL153C, strain GIM3, stronger effect = lower value 1 | S. cerevisiae deletion strains, locus YNL183C, strain NPR1, stronger effect = lower value 0.931 | S. cerevisiae deletion strains, locus YNL209W, strain ssb2, stronger effect = lower value 0.977 | S. cerevisiae deletion strains, locus YNL233W, strain BNI4, stronger effect = lower value 1.01 | S. cerevisiae deletion strains, locus YNL248C, strain rpa49, stronger effect = lower value 1.01 | S. cerevisiae deletion strains, locus YNL250W, strain rad50, stronger effect = lower value 0.991 | S. cerevisiae deletion strains, locus YNL271C, strain bni1, stronger effect = lower value 1.01 | S. cerevisiae deletion strains, locus YNL298W, strain CLA4, stronger effect = lower value 0.991 | S. cerevisiae deletion strains, locus YNL307C, strain MCK1, stronger effect = lower value 1.03 | S. cerevisiae deletion strains, locus YNL322C, strain KRE1 (second series), stronger effect = lower value 0.968 | S. cerevisiae deletion strains, locus YNR049C, strain mso1, stronger effect = lower value 0.959 | S. cerevisiae deletion strains, locus YNR052C, strain pop2, stronger effect = lower value 0.984 | S. cerevisiae deletion strains, locus YOL006C, strain TOP1, stronger effect = lower value 1.14 | S. cerevisiae deletion strains, locus YOL012C, strain htz1 0.856 | S. cerevisiae deletion strains, locus YOL147C, strain pex11, stronger effect = lower value 1.01 | S. cerevisiae deletion strains, locus YOR001W, strain rrp6, stronger effect = lower value 0.988 | S. cerevisiae deletion strains, locus YOR061W, strain CKA2, stronger effect = lower value 0.999 | S. cerevisiae deletion strains, locus YOR069W, strain VPS5, stronger effect = lower value 1.01 | S. cerevisiae deletion strains, locus YOR070C, strain gyp1, stronger effect = lower value 0.975 | S. cerevisiae deletion strains, locus YOR080W, strain dia2, stronger effect = lower value 0.984 | S. cerevisiae deletion strains, locus YOR083W, strain WHI5, stronger effect = lower value 1 | S. cerevisiae deletion strains, locus YOR106W, strain vam3, stronger effect = lower value 0.926 | S. cerevisiae deletion strains, locus YOR136W, strain idh2, stronger effect = lower value 1.01 | S. cerevisiae deletion strains, locus YOR144C, strain elg1, stronger effect = lower value 0.993 | S. cerevisiae deletion strains, locus YOR184W, strain ser1, stronger effect = lower value 1.01 | S. cerevisiae deletion strains, locus YOR231W, strain MKK1, stronger effect = lower value 0.983 | S. cerevisiae deletion strains, locus YOR265W, strain rbl2, stronger effect = lower value 0.991 | S. cerevisiae deletion strains, locus YOR270C, strain vph1, stronger effect = lower value 0.864 | S. cerevisiae deletion strains, locus YOR290C, strain snf2, stronger effect = lower value 0.962 | S. cerevisiae deletion strains, locus YOR316C, strain cot1, stronger effect = lower value 1 | S. cerevisiae deletion strains, locus YPL051W, strain arl3, stronger effect = lower value 0.995 | S. cerevisiae deletion strains, locus YPL078C, strain atp4, stronger effect = lower value 0.981 | S. cerevisiae deletion strains, locus YPL106C, strain sse1, stronger effect = lower value 0.906 | S. cerevisiae deletion strains, locus YPL240C, strain hsp82, stronger effect = lower value 0.999 | S. cerevisiae deletion strains, locus YPL256C, strain CLN2, stronger effect = lower value 0.971 | S. cerevisiae deletion strains, locus YPR119W, strain clb2, stronger effect = lower value 0.985 | S. cerevisiae deletion strains, locus YPR141C, strain kar3, stronger effect = lower value 1 | S. cerevisiae deletion strains, locus YPR163C, strain tif3, stronger effect = lower value 0.99 | S. cerevisiae deletion strains, locus YPR167C, strain met16, stronger effect = lower value 1.02 | S. cerevisiae deletion strains, strain wtn01, stronger effect = lower value 0.997 | S. cerevisiae strains, strain wild type, stronger effect = lower value 1

Reference: PubChem BioAssay AID1159580 (chemical genetic matrix, 2015)
